S2 tox – cell viability loss in ATXN counter-screen; Potency, µM (series often up to 56.7 µM), hits mostly cytotoxic; hit rate 0.49% among 400,000; AID 651635; S2 cells (HEK-293 line with an ATXN2-luciferase reporter) viability, CellTiter-Fluor protease fluorescence, 24 h; further: nearly all actives have a fitted effect of over 40% in size
ATXN2 expr inh – ATXN2 expression inhibition; Potency, µM (top dose mostly 57 µM), most hits filed as inhibitors; HEK-293 ATXN2-luciferase reporter, luminescence, 24 h; hit rate 0.72% among 360,000; AID 1745845; further: nearly all actives have a fitted effect of over 55% in size
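ATXN2-luciferase reporter cells (luciferase flanked by upstream and downstream ATXN2 gene portions) were treated 24 h at 37 °C with compounds at up to 57 uM. SteadyGlo luminescence gave expression; GF-AFC fluorescence gave viability.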
TGFb SMAD3 inh – blocks TGF-b signaling; Potency, µM (doses to about 46.1 µM), most hits filed as inhibitors; hit rate 1.2% among 410,000; AID 588855; HepG2 CAGA-GFP TGF-b/SMAD3 reporter, GFP fluorescence, 18 h; TGF-beta stimulated, 500 pg/mL final; further: nearly all actives have a fitted effect of over 65% in size
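Smad-responsive CAGA-GFP expression was quantified in HEPG2 cells exposed to compounds and 500 pg/mL final TGF-beta for 18 h at 37 degrees C; unstimulated wells defined full inhibition.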
HepG2 tox – counter-screen for TGF-b inhibitors: cytotoxicity in HepG2 cells | HepG2 CAGA-GFP viability, ATP luminescence, 18 h | Potency, µM (highest dose often 46.1 µM), hits mostly cytotoxic | hit rate 0.76% among 410,000
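HepG2 CAGA-GFP cells (1000/well, DMEM with 1% FBS) received compound, then TGF-beta at 500 pg/mL final, and were incubated 18 hours at 37 degrees C. Viability was read by CellTiter-Glo luminescence. Media-only wells were set as complete cell-killing and DMSO as no toxicity.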
Numbers stand for hits; 0 = inactive; ? = inconclusive; - = no result shown; ! = not active in a repeat; [ ] = dose if it differs, or a comment. Sampled rows, rich in hits. Any-hit rate of the full collection: about 2.3%. The call rests on the fitted dose curve; in most records, active means well fitted curve in the direction sought with a large enough effect; inconclusive means small, poorly fitted or top-dose-only effect, or another doubt; inactive means no such curve, though single readings can be large; an effect the other way counts as inactive or inconclusive.

SMILES	S2 tox	ATXN2 expr inh	TGFb SMAD3 inh	HepG2 tox
COc1cccc(-c2ccc(O)c(CNCc3cccc4ccccc34)c2)n1	0	-	-	-
CCN(CC)c1ccc(/C=N/NC(=O)c2cccc(S(=O)(=O)N3CCOCC3)c2)c(O)c1	-	1.9µM	?	0
Cc1cnc(SCc2ccccn2)nc1C1CCCN(C(=O)c2ccc3c(c2)OCO3)C1 (centres undefined)	0	-	-	-
COc1ccc2ccccc2c1-c1sc(Nc2ccccc2)n[n+]1-c1ccc(F)cc1	28µM	28µM	?	11µM
Cc1nc(SCCC(=O)O)c2cc(-c3ccccc3)sc2n1	0	2µM	0	0
CCOC(=O)c1cc(-c2ccccc2)n(CCCC(=O)Nc2ccc(C)c(Cl)c2)c1C	-	-	11µM	0
COc1cc(CN2CCC3(CCC(CNC(=O)c4ccco4)O3)CC2)cc(OC)c1 (centres undefined)	0	-	-	-
Oc1ccc(Br)cc1C1C=C(c2ccc3c(c2)OCO3)NC(c2c(F)cccc2Cl)N1 (centres undefined)	-	-	?	0
COc1ccc(CCC(=O)Nc2c(-c3ccc(N(C)C)cc3)[nH][nH]c2=O)cc1	?	20µM	?	0
C[n+]1cccc(O)c1SCc1ccccc1	14µM	?	?	0
COC(=O)CCC(=O)N(CCN(C(=O)CCC(=O)OC)c1ccccc1)c1ccccc1	0	0	0	0
CCn1c(COc2ccccc2C)nnc1SCC(=O)N1CCN(c2ccccc2)CC1	?	14µM	?	0
Cc1ccc(Nc2nc(NCc3ccco3)nc3nccnc23)cc1	-	-	0	0
COc1ccc(C(=O)/C(=C\c2ccco2)N2C=CC=CC2=C(C#N)C#N)cc1	-	14µM	3.5µM	0
Cc1nc(N2CCCCCC2)c2ccccc2n1	-	-	?	0
COc1ccc(Nc2nc(N)nc(CCl)n2)cc1	?	-	0	0
O=C(COc1ccc(F)cc1)NNC(=O)c1cc2ccccc2oc1=O	0	0	0	0
O=S(=O)(c1ccccc1)c1nc(-c2ccco2)oc1NCc1cccnc1	0	0	0	11.2µM
CCOc1ccc(N(C)C(=O)c2oc(=O)c3ccccc3c2-c2ccccc2)cc1	-	-	16µM	0
Cc1noc(C)c1CCC(=O)N1CCOc2ccc(CN3CCN(c4ccccn4)CC3)cc2C1	0	-	-	-
C[C@@H]1CN([C@@H](C)CO)C(=O)c2cc(NC(=O)CCC(F)(F)F)ccc2O[C@H]1CN(C)Cc1ccc(Cl)c(Cl)c1	?	?	12.6µM	0
CCOC(=O)Nc1ccc(/C=C/c2ccnc3ccccc23)cc1	-	-	?	0
CC(C)(C)n1ncc2c(=O)n(Cc3ccccc3)cnc21	-	-	0	0
NC(N)=N/N=C/c1ccc2cccc(OCc3ccccc3)c2n1	?	30µM	?	0
Cc1ccc(F)cc1-c1cc2nc(NCCCN(C)C)n(C)c(=O)c2s1	?	32µM	?	0
SMILES	S2 tox	ATXN2 expr inh	TGFb SMAD3 inh	HepG2 tox
Oc1ccc(-c2nc3ccc4ccccc4c3c3c2CCC3)cc1O	0	0	0	25.1µM
CCn1cc(C(=O)N2CCN(c3cccc(C)c3C)CC2)c2cc(OC)c(OC)cc2c1=O	?	?	10µM	0
CC(=O)Nc1ccc(S(=O)(=O)N2CCC(c3nnc(-c4ccc(C)cc4)o3)CC2)cc1	18µM	20µM!	?	0
Cn1nnnc1Sc1ncnc2scc(-c3cccc(S(C)(=O)=O)c3)c12	?	8.91µM	?	0
COc1cc(C)c2ccccc2n1	-	-	0	0
CCc1noc(C)c1C(=O)Nc1nc(-c2cccs2)cs1	0	0	0	0
Clc1ccc(Nc2nnc(Cc3ccncc3)c3ccccc23)cc1	0	?	-	-
O=C(NCCO)c1ccc(-c2nnc(Nc3ccc(OC(F)(F)Cl)cc3)c3ccccc23)cc1	0	?	11µM	0
CCN(CC)C(=O)Nc1ccc(OCC(O)CNC(C)(C)C)c(C(C)=O)c1 (centres undefined)	0	0	-	-
c1ccc(CNc2nc(NCc3cccs3)nc3ccsc23)cc1	?	0	?	0
OCCN(CCO)CC(O)COc1ccc(C23CC4CC(CC(C4)C2)C3)cc1 (centres undefined)	0	?	18µM	0
CN(Cc1c(F)cccc1Cl)C(=O)c1cccc(S(=O)(=O)N2CCN(Cc3ccccc3)CC2)c1	0	0	?	0
C=C1C(=O)O[C@@H]2[C@H]1[C@@H](OC(=O)/C(C)=C/C)C/C(C)=C\C(=O)/C=C(\C)[C@@H]2O	10µM	6.3µM	7.1µM	11µM
COc1cccc(-c2nc(CS(=O)(=O)CC(=O)Nc3c(C)cc(C)cc3C)c(C)o2)c1	-	-	10µM	0
Cc1cnc(C)c(Nc2nc(C(N)Cc3ccc(Cl)cc3)cs2)n1 (centres undefined)	0	?	18µM	0
N#CC1c2ccccc2C=CN1C(=O)N(c1ccccc1)c1ccccc1 (centres undefined)	?	?	8.9µM	11µM
O=C(CN1Cc2ccccc2OC(c2ccsc2)C1)NCC1OCCc2ccccc21 (centres undefined)	0	-	-	-
O=C(Cc1ccccc1)N(Cc1cccnc1)c1nc2c(F)cccc2s1	-	-	1.6µM	0
CC(=O)C1=C(c2ccc(Br)cc2)C(=O)c2ccccc2C1=O	7.08µM	3.55µM	?	0
OC(c1ccccc1)c1nc2ccccc2[nH]1 (centres undefined)	0	0	0	0
O=C(Nc1ccccc1)Nc1csc2ccccc12	0	0	?	17.8µM
Cc1nnc(N2CCC(C(=O)NC(C)C)CC2)c2nn(-c3ccccc3)c(C)c12	0	0	0	0
CN(C)c1ccc(/C=C/c2ccc3c4ccccc4ccc3[n+]2-c2ccccc2)cc1	-	1.1µM	?	0
COc1cc(C2CC(=O)c3c([nH]c(C(=O)OCc4ccc(C)cc4)c3C)C2)cc(OC)c1OC (centres undefined)	-	-	?	0
CCOc1ccc(-c2nonc2NC(=O)c2oc3ccc(Br)cc3c2C)cc1	-	-	0	0
SMILES	S2 tox	ATXN2 expr inh	TGFb SMAD3 inh	HepG2 tox
Cc1nnc(Sc2cc(NCCO)c([N+](=O)[O-])c3nonc23)s1	-	0[11.3 µM]	?	0
O=C(c1cnn(-c2nccc(-c3ccccc3F)n2)c1C1CC1)N1CCN(CCO)CC1	0	-	-	-
CC(C)(O)CCc1ccc(OCc2cc(-c3cccc(OC(F)F)c3)c3ncccc3c2)cc1	-	0	-	-
Cc1ncc2c(c1CNS(=O)(=O)N(C)C)CCN(C(=O)c1ccc(F)cc1Cl)C2	0	-	-	-
CCc1cc(SC#N)cc(C)c1NC(=O)CCl	?	?	7.1µM	0
Cn1cc([N+](=O)[O-])c(C(=O)Nc2cc(Oc3cccnc3)cc([N+](=O)[O-])c2)n1	?	0	13µM	0
CC(C)CCCC(C)NCCC(C)C (centres undefined)	0	0	-	-
CCNC(=O)Nc1ccc(Oc2ncnc(N)c2C=NOC)cc1Cl	-	0	-	-
Cn1c(=O)c([N+](=O)[O-])c(N2CCSCC2)c2ccccc21	0	0	0	0
O=C(c1ccc2c(Cl)c3c(nc2c1)CCCC3)N1CCN(c2cccc(Cl)c2)CC1	0	0	?	0
O=C(CCN1Cc2ccccc2C1)c1ccc2c(c1)OCCO2	-	?	13µM	10µM
C[C@@H]1CN([C@@H](C)CO)S(=O)(=O)c2ccc(C#CC3CCCCC3)cc2O[C@@H]1CN(C)Cc1cccnc1	?	28µM	?	0
Cc1ccc(C(=O)/C=C/c2ccc(Br)cc2)o1	0	0	0	0
COc1cc(N(C)C)ccc1/C=C1\C=Cc2ccccc21	-	-	0	0

Bioassay records as filed in PubChem.
